# Reference: PubChem BioAssay (EPA / NIEHS)
# More than one record can exist for a structure, and the calls need not agree. Activity calls are given as the source filed them. The calls were made as follows: active = hit-call score of the fitted dose curve at least 0.9, where 1 is the maximum; inactive = score below 0.9.
# How the values were obtained:
# [1] = ATG_M_32_CIS: Attagene CIS-FACTORIAL HepG2 Assay for M32 Transcription Factor (Internal Marker) (AID 2282949); details: HepG2 Attagene cis-factorial M32 reporter, mRNA; actives raise or lower the signal;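 also: background control marker of the multiplexed CIS panel rather than a real target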
# Procedure, shortened: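 Internal background marker read-out: RT-PCR/capillary electrophoresis fluorescence of reporter transcripts from transiently transfected HepG2 cells after 24 h chemical exposure. Activity fitted bidirectionally relative to DMSO negative control.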
# [2] = ATG_M_06_CIS: Attagene CIS-FACTORIAL HepG2 Assay for M06 Transcription Factor (Internal Marker) (AID 2282950); details: HepG2 Attagene CIS-FACTORIAL M06 internal marker reporter; actives raise or lower the signal
# Procedure, shortened: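 Cells (HepG2, transiently carrying cis-driven reporter units) receive chemical for 24 h before RNA isolation. Reporter cDNA is PCR-amplified, FAM-labelled by primer extension, HpaI-digested and sized on a capillary analyser.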
# [3] = target: Hypoxia-inducible factor 1-alpha (Homo sapiens) (UniProt Q16665); assay: ATG_HIF1a_CIS: Attagene CIS-FACTORIAL HepG2 Assay for human Hypoxia Inducible Factor 1 (HIF1A) (AID 2282951); details: HepG2 Attagene cis-factorial HIF1a reporter transcription; actives raise or lower the signal
# Procedure, shortened: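 Measures endogenous transcription-factor activity through cis-regulated reporter mRNA in HepG2. Cells dosed 24 h; transcripts quantified by RT-PCR with 6-FAM-labelled products separated by capillary electrophoresis; DMSO serves as negative control.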
# [4] = target: Heat shock factor protein 1 (Homo sapiens) (UniProt Q00613); assay: ATG_HSE_CIS: Attagene CIS-FACTORIAL HepG2 Assay for human Heat Shock Transcription Factor 1 (HSE) (AID 2282953); details: HepG2 HSE cis-reporter, Attagene RNA transcription; actives raise or lower the signal
# Procedure, shortened: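 Liver-derived HepG2 cells carry transiently introduced multiple reporter units governed by cis promoters. Reporter RNA measured 24 h post-dose through reverse transcription, PCR amplification, fluorescent labelling and capillary electrophoresis, normalised to DMSO.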
# [5] = ATG_MRE_CIS: Attagene CIS-FACTORIAL HepG2 Assay for human Metal Responsive Element (MRE) (AID 2282954); details: HepG2 MRE cis-reporter transcription, Attagene multiplex; actives raise or lower the signal
# Procedure, shortened: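 HepG2 cells transiently transfected with multiple cis-element reporter units measure endogenous MTF1-driven transcription. After 24 h compound exposure, reporter mRNA is quantified by RT-PCR with 6-FAM labelling, HpaI digestion and capillary electrophoresis; bidirectional fits versus DMSO.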
# [6] = ATG_PBREM_CIS: Attagene CIS-FACTORIAL HepG2 Assay for human Phenobarbital-responsive Enhancer Module (PBREM) (AID 2282955); details: HepG2 PBREM cis-reporter, Attagene multiplexed transcription; actives raise or lower the signal
# Procedure, shortened: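 Fluorescence of labelled reporter cDNA fragments, resolved by capillary electrophoresis, gives mRNA induction in transfected HepG2 cells treated for 24 h; DMSO serves as negative control and baseline.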
# [7] = target: Paired box protein Pax-6 (Homo sapiens) (UniProt P26367); assay: ATG_Pax6_CIS: Attagene CIS-FACTORIAL HepG2 Assay for human Paired Box 6 (PAX6) (AID 2282956); details: HepG2 CIS-FACTORIAL PAX6 reporter transcription, RNA readout; actives raise or lower the signal
# Procedure, shortened: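 HepG2 cells transiently transfected with cis-promoter-driven multiplexed reporter units sensing endogenous transcription factor activity; 24 h chemical exposure. Reporter mRNA quantified by RT-PCR, 6-FAM labelling, HpaI digestion and capillary electrophoresis; bidirectional fit versus DMSO baseline.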
# [8] = ATG_PXRE_CIS: Attagene CIS-FACTORIAL HepG2 Assay for human Pregnane X Receptor Element (PXRE) (AID 2282957); details: HepG2 Attagene CIS-FACTORIAL PXRE reporter, mRNA; actives raise or lower the signal
# Procedure, shortened: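 Cells: HepG2, transiently transfected reporter units under cis promoter control. Exposure: 24 h. Detection: reporter mRNA via RT-PCR/CE fluorescence; bidirectional fitting, DMSO-referenced.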
# [9] = ATG_RORE_CIS: Attagene CIS-FACTORIAL HepG2 Assay for human RAR-related Orphan Receptor Element (RORE) (AID 2282959); details: HepG2 Attagene cis-factorial RORE reporter, mRNA; actives raise or lower the signal
# Procedure, shortened: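 Cells were HepG2 carrying transfected cis-regulated reporter constructs, dosed for 24 hours. Total RNA was reverse-transcribed and reporter cDNA amplified, fluorescently labeled and sized by capillary electrophoresis. Activity was fitted bidirectionally relative to DMSO.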
# [10] = ATG_Sox_CIS: Attagene CIS-FACTORIAL HepG2 Assay for human SRY-box transcription factor (SOX) (AID 2282960); details: HepG2 Attagene cis-factorial SOX reporter, mRNA; actives raise or lower the signal
# Procedure, shortened: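 Transient MRTU transfection of HepG2; 24 h compound incubation; TriZol RNA, oligo(dT) RT, PCR, 6-FAM primer extension, HpaI cut, CE. Bidirectional fit, DMSO = baseline.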
# [11] = target: Transcription factor Sp1 (Homo sapiens) (UniProt P08047); assay: ATG_Sp1_CIS: Attagene CIS-FACTORIAL HepG2 Assay for human Specificity Protein 1 (Sp1) (AID 2282961); details: HepG2 Sp1 cis-reporter transcription, actives raise or lower the signal
# Procedure, shortened: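 Endogenous Sp1 activity was gauged in human liver HepG2 cells bearing transfected reporter units under a cis-regulating promoter. After 24 h dosing, reporter mRNA was quantified by RT-PCR with capillary electrophoresis, and activity fitted bidirectionally versus DMSO.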
# [12] = ATG_SREBP_CIS: Attagene CIS-FACTORIAL HepG2 Assay for human Sterol Regulatory Element Binding (SREBP) (AID 2282962); details: HepG2 Attagene cis-factorial SREBP reporter, mRNA; actives raise or lower the signal
# Procedure, shortened: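 HepG2 cells transiently transfected with multiplexed cis-promoter reporter units sensing endogenous transcription factors; reporter mRNA measured 24 h after dosing by RT-PCR, 6-FAM labeling, HpaI digestion and capillary electrophoresis. Bidirectional fit versus DMSO.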
# [13] = target: Signal transducer and activator of transcription 3 (Homo sapiens) (UniProt P40763); assay: ATG_STAT3_CIS: Attagene CIS-FACTORIAL HepG2 Assay for human Signal Transducer and Activator of Transcription 3 (STAT3) (AID 2282963); details: HepG2, Attagene cis-factorial STAT3 reporter transcription; actives raise or lower the signal
# Procedure, shortened: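 HepG2 cells transiently transfected with cis-element-driven multiple reporter transcription units; after 24 h chemical exposure, reporter mRNA measured by RT-PCR, 6-FAM primer-extension labelling, HpaI digestion and capillary electrophoresis. Bidirectional fitting versus DMSO baseline.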
# [14] = ATG_TA_CIS: Attagene CIS-FACTORIAL HepG2 Assay for human TA Basal Promoter (AID 2282964); details: HepG2 Attagene CIS-factorial TA basal promoter reporter; actives raise or lower the signal
# Procedure, shortened: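 Background internal-marker endpoint from a 52-component HepG2 cis-reporter panel. Cells treated 24 h; reporter transcripts quantified via RT-PCR and CE fluorescence against DMSO baseline.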
# [15] = ATG_TCF_b_cat_CIS: Attagene CIS-FACTORIAL HepG2 Assay for human T-Cell-Factor with beta-catenin (TCF/b-cat) (AID 2282965); details: HepG2 TCF/beta-catenin cis-reporter transcription, actives raise or lower the signal
# Procedure, shortened: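 Using capillary electrophoresis as the read-out, labelled reporter cDNA fragments from transiently transfected HepG2 were sized and quantified. Exposure lasted 24 hours; activity in either direction was referenced to DMSO.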
# [16] = ATG_TAL_CIS: Attagene CIS-FACTORIAL HepG2 Assay for human TAL Basal Promoter (AID 2282966); details: HepG2 Attagene cis-factorial TAL promoter reporter; actives raise or lower the signal;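 also: background control endpoint measuring basal TAL promoter reporter mRNA not a specific factor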
# Procedure, shortened: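 RT-PCR plus capillary electrophoresis quantifies reporter mRNA induction in transiently transfected HepG2 cells after 24 h chemical treatment. DMSO serves as negative control and baseline for bidirectional fitting.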
# [17] = ATG_TGFb_CIS: Attagene CIS-FACTORIAL HepG2 Assay for human Transforming Growth Factor (TGF) (AID 2282967); details: HepG2 Attagene CIS TGFb reporter, mRNA transcription; actives raise or lower the signal
# Procedure, shortened: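 Liver HepG2 line, cis-factorial reporter panel, 24 h dosing. Quantitation: RT-PCR products labeled with 6-FAM, cut with HpaI, resolved by capillary electrophoresis; DMSO-referenced bidirectional analysis.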
# [18] = target: Hepatocyte nuclear factor 6 (Homo sapiens) (UniProt Q9UBC0); assay: ATG_HNF6_CIS: Attagene CIS-FACTORIAL HepG2 Assay for human Hepatocyte Nuclear Factor 6 (HNF6) (AID 2282952); details: HepG2 Attagene cis-factorial HNF6 reporter transcription; actives raise or lower the signal
# Procedure, shortened: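 Multiplexed mRNA reporter assay in transfected HepG2; 24 h dosing; RT-PCR plus capillary electrophoresis fluorescence; DMSO-referenced bidirectional curve fitting.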
# [19] = ATG_PPRE_CIS: Attagene CIS-FACTORIAL HepG2 Assay for human Peroxisome Proliferator-activated Response Element (PPRE) (AID 2282958); details: HepG2 PPRE cis-element reporter, Attagene transcription factor profiling; actives raise or lower the signal
# Procedure, shortened: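 Cells are first transfected transiently with the multiplexed reporter library, then dosed for 24 h. Total RNA is reverse-transcribed, amplified, fluorescently end-labeled and HpaI-cut before capillary electrophoresis; activity is fitted bidirectionally against DMSO controls.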
# Chain of Hypoxia-inducible factor 1-alpha (Homo sapiens) (Q16665 whole entry, looked up): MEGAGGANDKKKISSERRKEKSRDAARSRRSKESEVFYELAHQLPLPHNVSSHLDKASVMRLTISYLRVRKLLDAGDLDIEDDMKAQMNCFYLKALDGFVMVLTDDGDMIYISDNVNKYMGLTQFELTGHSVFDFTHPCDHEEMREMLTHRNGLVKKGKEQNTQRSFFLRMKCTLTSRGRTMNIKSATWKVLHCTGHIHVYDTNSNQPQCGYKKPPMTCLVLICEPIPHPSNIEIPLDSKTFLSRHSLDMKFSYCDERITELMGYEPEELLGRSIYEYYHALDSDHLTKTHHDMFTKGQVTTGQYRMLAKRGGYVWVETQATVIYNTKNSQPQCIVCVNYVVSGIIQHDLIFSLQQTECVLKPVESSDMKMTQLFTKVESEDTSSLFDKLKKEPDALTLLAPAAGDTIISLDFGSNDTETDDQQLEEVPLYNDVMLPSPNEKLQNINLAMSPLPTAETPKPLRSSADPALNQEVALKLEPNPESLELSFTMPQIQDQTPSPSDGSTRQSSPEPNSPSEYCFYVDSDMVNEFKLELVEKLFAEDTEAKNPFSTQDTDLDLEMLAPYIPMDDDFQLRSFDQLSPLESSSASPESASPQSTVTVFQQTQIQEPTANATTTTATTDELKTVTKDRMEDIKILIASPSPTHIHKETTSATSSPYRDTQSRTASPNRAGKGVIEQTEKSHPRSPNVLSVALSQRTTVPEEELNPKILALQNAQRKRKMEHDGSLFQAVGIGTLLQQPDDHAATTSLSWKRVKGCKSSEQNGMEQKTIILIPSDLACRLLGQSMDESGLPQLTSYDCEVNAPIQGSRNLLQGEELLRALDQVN
# Chain of Signal transducer and activator of transcription 3 (Homo sapiens) (P40763 whole entry, looked up): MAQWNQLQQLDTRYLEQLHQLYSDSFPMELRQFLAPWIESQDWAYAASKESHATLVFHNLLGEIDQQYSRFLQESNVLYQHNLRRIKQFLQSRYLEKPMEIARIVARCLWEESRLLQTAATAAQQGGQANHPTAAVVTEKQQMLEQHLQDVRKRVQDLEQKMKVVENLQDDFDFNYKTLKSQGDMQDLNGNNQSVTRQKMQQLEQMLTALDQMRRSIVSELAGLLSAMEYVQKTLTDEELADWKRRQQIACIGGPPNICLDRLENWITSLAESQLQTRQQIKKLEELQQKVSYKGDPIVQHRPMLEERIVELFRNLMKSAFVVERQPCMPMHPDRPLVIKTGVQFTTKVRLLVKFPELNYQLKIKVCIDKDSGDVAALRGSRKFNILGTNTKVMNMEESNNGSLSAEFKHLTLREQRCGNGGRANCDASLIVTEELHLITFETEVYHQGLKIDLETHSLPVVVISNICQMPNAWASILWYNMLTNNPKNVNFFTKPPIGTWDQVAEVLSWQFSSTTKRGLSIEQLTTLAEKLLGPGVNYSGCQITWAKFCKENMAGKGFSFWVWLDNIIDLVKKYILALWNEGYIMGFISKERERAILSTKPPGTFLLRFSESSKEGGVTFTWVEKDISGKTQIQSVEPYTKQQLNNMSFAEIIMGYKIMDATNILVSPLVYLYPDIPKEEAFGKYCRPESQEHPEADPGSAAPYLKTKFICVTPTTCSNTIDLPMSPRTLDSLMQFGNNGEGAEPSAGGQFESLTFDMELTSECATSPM
# Chain of Hepatocyte nuclear factor 6 (Homo sapiens) (Q9UBC0 whole entry, looked up): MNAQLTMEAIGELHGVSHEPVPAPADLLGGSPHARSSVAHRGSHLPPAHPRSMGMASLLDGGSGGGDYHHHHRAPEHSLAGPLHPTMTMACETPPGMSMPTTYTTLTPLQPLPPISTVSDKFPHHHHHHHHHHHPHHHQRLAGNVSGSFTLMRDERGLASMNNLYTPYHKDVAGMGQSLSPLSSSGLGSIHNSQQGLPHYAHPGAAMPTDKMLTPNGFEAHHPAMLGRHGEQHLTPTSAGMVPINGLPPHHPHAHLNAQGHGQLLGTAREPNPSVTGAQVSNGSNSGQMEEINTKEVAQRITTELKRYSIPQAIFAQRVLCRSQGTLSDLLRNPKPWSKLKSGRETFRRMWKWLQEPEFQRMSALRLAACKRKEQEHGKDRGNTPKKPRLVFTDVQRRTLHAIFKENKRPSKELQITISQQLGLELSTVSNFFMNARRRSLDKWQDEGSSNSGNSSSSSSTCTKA
# Chain of Transcription factor Sp1 (Homo sapiens) (P08047 whole entry, looked up): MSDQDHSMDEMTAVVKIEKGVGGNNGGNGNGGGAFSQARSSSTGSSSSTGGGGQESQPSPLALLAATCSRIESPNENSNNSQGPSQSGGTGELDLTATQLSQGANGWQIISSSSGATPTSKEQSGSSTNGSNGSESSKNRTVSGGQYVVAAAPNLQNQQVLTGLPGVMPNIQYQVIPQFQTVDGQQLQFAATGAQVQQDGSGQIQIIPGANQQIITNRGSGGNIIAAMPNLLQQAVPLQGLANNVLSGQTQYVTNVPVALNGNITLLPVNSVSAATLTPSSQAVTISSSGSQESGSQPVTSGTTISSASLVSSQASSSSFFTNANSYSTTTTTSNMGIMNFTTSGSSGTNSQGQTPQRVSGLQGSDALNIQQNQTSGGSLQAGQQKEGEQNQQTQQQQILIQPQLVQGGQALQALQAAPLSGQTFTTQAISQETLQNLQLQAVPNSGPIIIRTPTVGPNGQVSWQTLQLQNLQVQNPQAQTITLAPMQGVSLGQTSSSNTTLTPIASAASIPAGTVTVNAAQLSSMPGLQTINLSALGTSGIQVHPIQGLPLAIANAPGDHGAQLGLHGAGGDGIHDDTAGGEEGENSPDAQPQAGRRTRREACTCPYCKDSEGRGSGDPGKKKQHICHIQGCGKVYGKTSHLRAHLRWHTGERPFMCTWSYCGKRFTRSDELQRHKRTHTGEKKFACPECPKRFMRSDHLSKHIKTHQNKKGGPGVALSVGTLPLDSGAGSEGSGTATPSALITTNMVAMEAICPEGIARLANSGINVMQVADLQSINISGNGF
# Chain of Paired box protein Pax-6 (Homo sapiens) (P26367 whole entry, looked up): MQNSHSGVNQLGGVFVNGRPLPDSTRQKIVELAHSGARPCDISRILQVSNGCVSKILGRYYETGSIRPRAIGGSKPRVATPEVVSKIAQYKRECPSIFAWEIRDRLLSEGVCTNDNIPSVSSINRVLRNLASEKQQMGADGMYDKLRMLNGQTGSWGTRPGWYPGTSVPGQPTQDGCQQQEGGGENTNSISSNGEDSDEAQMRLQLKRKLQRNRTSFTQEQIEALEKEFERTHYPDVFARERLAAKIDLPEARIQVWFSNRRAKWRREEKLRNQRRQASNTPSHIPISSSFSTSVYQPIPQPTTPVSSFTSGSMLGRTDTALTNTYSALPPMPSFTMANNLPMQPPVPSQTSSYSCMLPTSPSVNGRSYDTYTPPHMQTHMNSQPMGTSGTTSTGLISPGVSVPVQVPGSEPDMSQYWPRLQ
# Chain of Heat shock factor protein 1 (Homo sapiens) (Q00613 whole entry, looked up): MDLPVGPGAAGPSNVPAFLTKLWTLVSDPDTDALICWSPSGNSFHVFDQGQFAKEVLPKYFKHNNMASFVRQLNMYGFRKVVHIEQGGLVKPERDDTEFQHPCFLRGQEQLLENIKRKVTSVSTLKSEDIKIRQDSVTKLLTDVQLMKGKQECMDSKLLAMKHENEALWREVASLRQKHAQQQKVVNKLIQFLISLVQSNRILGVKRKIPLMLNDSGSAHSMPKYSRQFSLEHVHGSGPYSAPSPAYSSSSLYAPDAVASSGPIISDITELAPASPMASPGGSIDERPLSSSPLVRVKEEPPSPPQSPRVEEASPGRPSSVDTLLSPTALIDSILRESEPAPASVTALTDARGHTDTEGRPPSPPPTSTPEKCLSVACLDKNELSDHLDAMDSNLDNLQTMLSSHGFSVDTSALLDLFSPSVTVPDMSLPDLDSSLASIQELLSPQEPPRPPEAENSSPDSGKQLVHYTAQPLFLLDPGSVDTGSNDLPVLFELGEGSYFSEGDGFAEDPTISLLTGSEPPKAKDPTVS
smiles,measurement,setting,value
C=CCOCC(CO)(CO)CO,outcome,[1],inactive
same,outcome,[2],inactive
same,outcome,[3],inactive
same,outcome,[4],inactive
same,outcome,[5],inactive
same,outcome,[6],inactive
same,outcome,[7],inactive
same,AC50,[8],25.3 µM (active)
same,outcome,[9],inactive
same,outcome,[10],inactive
same,outcome,[11],inactive
same,outcome,[12],inactive
same,outcome,[13],inactive
same,outcome,[14],inactive
same,outcome,[15],inactive
same,outcome,[16],inactive
same,outcome,[17],inactive
N=C(N)c1ccc(OCCCCCOc2ccc(C(=N)N)cc2)cc1,outcome,[1],inactive
same,outcome,[2],inactive
same,AC50,[3],113 µM (active)
same,outcome,[18],inactive
same,outcome,[4],inactive
same,AC50,[5],65.2 µM (active)
same,AC50,[7],101 µM (active)
same,AC50,[8],57.2 µM (active)
same,outcome,[19],inactive
same,outcome,[9],inactive
same,outcome,[10],inactive
same,outcome,[11],inactive
same,outcome,[12],inactive
same,outcome,[13],inactive
same,AC50,[14],59 µM (active)
same,AC50,[15],36.6 µM (active)
same,outcome,[16],inactive
same,outcome,[17],inactive
CC1CNCC(C)O1 (configuration not stated),outcome,[2],inactive
same,outcome,[3],inactive
same,outcome,[18],inactive
same,outcome,[4],inactive
same,outcome,[5],inactive
same,outcome,[6],inactive
same,outcome,[7],inactive
same,outcome,[8],inactive
same,outcome,[19],inactive
same,outcome,[9],inactive
same,outcome,[10],inactive
same,outcome,[11],inactive
same,outcome,[12],inactive
same,outcome,[13],inactive
same,outcome,[14],inactive
same,outcome,[15],inactive
same,outcome,[16],inactive
same,outcome,[17],inactive
FC1(F)C=CC(F)(F)C1(F)F,outcome,[1],inactive
same,outcome,[2],inactive
same,outcome,[3],inactive
same,outcome,[18],inactive
same,outcome,[4],inactive
same,outcome,[5],inactive
same,outcome,[6],inactive
same,outcome,[7],inactive
same,outcome,[8],inactive
same,outcome,[9],inactive
same,outcome,[10],inactive
same,outcome,[11],inactive
same,outcome,[12],inactive
same,outcome,[13],inactive
same,outcome,[14],inactive
same,outcome,[15],inactive
same,outcome,[16],inactive
same,outcome,[17],inactive
c1cc[nH]c1,outcome,[1],inactive
same,outcome,[2],inactive
same,outcome,[3],inactive
same,outcome,[4],inactive
same,outcome,[5],inactive
same,outcome,[7],inactive
same,outcome,[8],inactive
same,outcome,[19],inactive
same,outcome,[9],inactive
same,outcome,[10],inactive
same,outcome,[12],inactive
same,outcome,[13],inactive
same,outcome,[14],inactive
same,outcome,[15],inactive
same,outcome,[16],inactive
same,outcome,[17],inactive
CCN(CC)CC,outcome,[2],inactive
same,outcome,[3],inactive
same,outcome,[18],inactive
same,outcome,[4],inactive
same,outcome,[5],inactive
same,outcome,[6],inactive
same,outcome,[7],inactive
same,outcome,[8],inactive
same,outcome,[9],inactive
same,AC50,[10],18.3 µM (active)
same,outcome,[10],inactive
same,outcome,[11],inactive
same,outcome,[12],inactive
same,outcome,[13],inactive
same,outcome,[14],inactive
same,outcome,[15],inactive
same,outcome,[16],inactive
same,outcome,[17],inactive
O=C1C=CC(=O)N1c1cccc(N2C(=O)C=CC2=O)c1,outcome,[1],inactive
same,outcome,[2],inactive
same,outcome,[3],inactive
same,outcome,[18],inactive
same,outcome,[4],inactive
same,outcome,[5],inactive
same,outcome,[6],inactive
same,outcome,[7],inactive
same,outcome,[8],inactive
same,outcome,[19],inactive
same,outcome,[9],inactive
same,outcome,[11],inactive
same,outcome,[12],inactive
same,outcome,[13],inactive
same,outcome,[14],inactive
same,outcome,[15],inactive
same,outcome,[16],inactive
same,outcome,[17],inactive
COC(=O)C(F)(F)C(F)(F)C(F)(F)C(F)(F)C(F)(F)F,outcome,[1],inactive
same,outcome,[2],inactive
same,outcome,[3],inactive
same,outcome,[18],inactive
same,outcome,[4],inactive
same,outcome,[5],inactive
same,outcome,[6],inactive
same,outcome,[7],inactive
same,outcome,[8],inactive
same,outcome,[19],inactive
same,outcome,[9],inactive
same,outcome,[10],inactive
same,outcome,[11],inactive
same,outcome,[12],inactive
same,outcome,[13],inactive
same,outcome,[14],inactive
same,outcome,[15],inactive
same,outcome,[16],inactive
same,outcome,[17],inactive
